According to PubChem BioAssay AID720648 (The Scripps Research Institute Molecular Screening Center, 2013):
Screen size: about 370,000 compounds; about 3,100 (0.84%) were called active.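 The calls were made as follows: active = inhibition above the mean of compounds lying between control limits plus 3 SD, set per campaign (cut at about 8.5% in these data); inactive = the rest.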 The sample as a whole holds a higher share of actives than the screen did.

Each compound was assayed against Disintegrin and metalloproteinase domain-containing protein 17 (Homo sapiens) (UniProt P78536) (assay: inhibition of ADAM17 peptide cleavage – biochemical, QFRET, primary screen (AID 720648;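 also: 0% = DMSO-only wells as the low control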)). Details: recombinant ADAM17, EDANS/DABCYL FRET peptide cleavage; at 6.95 µM; hits give high values.
Disintegrin and metalloproteinase domain-containing protein 17 (Homo sapiens), sequence (P78536 215-824 limits assumed): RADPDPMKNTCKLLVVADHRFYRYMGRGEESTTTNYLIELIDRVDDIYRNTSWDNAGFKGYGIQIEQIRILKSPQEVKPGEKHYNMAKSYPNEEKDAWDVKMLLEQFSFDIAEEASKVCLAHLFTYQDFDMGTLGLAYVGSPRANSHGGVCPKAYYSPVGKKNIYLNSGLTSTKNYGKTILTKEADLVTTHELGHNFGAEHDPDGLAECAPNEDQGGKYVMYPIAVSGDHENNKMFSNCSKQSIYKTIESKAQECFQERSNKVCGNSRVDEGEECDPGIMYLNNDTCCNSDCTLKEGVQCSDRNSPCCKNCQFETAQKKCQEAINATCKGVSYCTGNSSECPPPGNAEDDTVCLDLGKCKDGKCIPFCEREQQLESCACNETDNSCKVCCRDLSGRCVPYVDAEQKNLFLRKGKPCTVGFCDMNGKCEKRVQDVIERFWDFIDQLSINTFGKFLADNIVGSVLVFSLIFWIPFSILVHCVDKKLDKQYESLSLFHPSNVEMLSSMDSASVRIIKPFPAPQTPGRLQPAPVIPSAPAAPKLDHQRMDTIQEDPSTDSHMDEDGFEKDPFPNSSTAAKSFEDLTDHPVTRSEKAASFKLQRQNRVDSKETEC

SMILES | inhibition
O=C1NC(=O)C(C/C=C/c2ccccc2)C(=O)N1 | -2.76% (inactive)
COC(=O)C1=C(c2ccc(F)cc2OCc2ccccc2)C[C@@H]2CC[C@H]1N2C(=O)NCc1ccc(Cl)cc1 | 3.55% (inactive)
CC(=O)NCC1=C(c2ccc3ccccc3c2)C[C@@H]2CC[C@H]1N2Cc1ccco1 | 1.8% (inactive)
COC(=O)C1=C(c2ccc(-c3ccccc3)c(F)c2)C[C@@H]2CC[C@H]1N2C(=O)NCc1ccc(F)cc1 | 16.6% (active)
CCOC(=O)CC(SP1(=S)OCC2(CCCCO2)C(C2CCCCO2)O1)C(=O)OCC (stereo not given) | 12.4% (active)
CCN1CCN(c2ccc([N+](=O)[O-])cc2C#N)CC1 | -2.11% (inactive)
Cc1ccc(C(C)C)c(OCC(=O)N2CCN(CC(=O)N3CCOCC3)CC2)c1 | 1.57% (inactive)
COC(=O)C1=C(c2cccc(OCc3ccccc3)c2)C[C@@H]2CC[C@H]1N2C(=O)NCc1ccc(Br)cc1 | 7.72% (inactive)
O=C1C2(Cl)C3(Cl)C4(Cl)C(Cl)(Cl)C5(Cl)C3(Cl)C1(Cl)C5(Cl)C24Cl (stereo not given) | 11.4% (active)
Cn1cc(C(=O)OCC(=O)N2CCCC2)c2ccccc21 | 1.16% (inactive)
Cc1nc2ccccc2c(=O)n1-c1ccc(Cl)cc1Cl | 0.07% (inactive)
CNC(=O)Nc1ccc(C(O)(C(=O)OC)C(F)(F)F)cc1 (stereo not given) | -0.16% (inactive)
CO[C@H]([C@H](C)/C=C/N(C)C=O)[C@@H](C)C(=O)CC[C@H](C)[C@H](O)[C@H](C)[C@H]1OC(=O)/C=C/C(C)=C/[C@H](O)[C@H](OC)C[C@@H]2C=CC[C@@H](C[C@H](OC)[C@@]3(CO3)[C@@H](OC)C[C@@H](OC)[C@@H]1C)O2 | -1.19% (inactive)
CN(C)C(=O)Oc1ccc2c(c1)O/C(=C\c1ccccc1)C2=O | -16.6% (inactive)
CCOP(=O)(OCC)C(NC(=O)NC)C(N)=O (stereo not given) | -4.24% (inactive)
